Our source for the inhibition, nuclei count and fluorescence slope values is PubChem BioAssay.

Calls of active or inactive are those of the source.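 The calls were made as follows, unless noted: active = fluorescence slope higher than the sample average by over 3 SD (cut at about -0.22 in these data, passing the limit was not always enough); inactive = the rest.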

Tested on in the first test: not listed separately
The experiment in a line: inhibitors of E-selectin induction by TNFa, primary screen, imaging, HUVEC, immunofluorescence, MLSMR starter and 10KST1 sets (AID 487;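 active = visually confirmed hit in the image check and inhibition above 20%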;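 as to inhibition: signal is fraction of cell area covered by stained E-selectin grains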;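 as to nuclei count: 100% = median nuclei count of all wells on the same plate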). The following applies: HUVEC TNFalpha-induced E-selectin immunofluorescence imaging, at 2 µM; inhibition: stronger effect = higher value; nuclei count: measured here: cell number, toxicity.
Regarding `O=C(NC1CCCc2ccccc21)C1CCN(c2nnc(-n3cccc3)s2)CC1` (stereo not given), the inhibition is -65.3% (inactive) and the nuclei count came to 114%.

As for `c1ccc(Oc2ccc(-n3cnnn3)cc2)cc1`, the nuclei count was determined as 106% and the inhibition was -14% (inactive).

Regarding `COc1ccc(C)cc1NC(=O)CN(Cc1nnc(-c2ccc(Cl)cc2)o1)C1CCCC1`, the nuclei count turned out to be 110% and the inhibition was -43.8% (inactive).

For `O=C(NCCN1C(=O)C2C3C=CC(C3)C2C1=O)N1CCCCC1` (stereo not given), the nuclei count was 99.5% and the inhibition was 3.5% (inactive).

Take `CCOc1ccc(N2CC(C(=O)Nc3cccc(C)c3C)CC2=O)cc1` (stereo not given): the inhibition was -61.5% (inactive) and the nuclei count came out at 114%.

For the compound `CCOC(=O)c1c(C)[nH]c(C(=O)Cn2c(=O)oc3ccccc32)c1C`, the inhibition was 31.3% (inactive) and the nuclei count amounted to 98.7%.

Regarding `COc1cccc(-n2ccnc2SCC(=O)N2CCc3ccccc32)c1`, the inhibition is 1.1% (inactive) and the nuclei count worked out at 89.7%.

With `Cc1[nH]c2ccccc2c1Cc1nnc(SCC(=O)NCc2ccco2)o1`, the inhibition is -24.9% (inactive) and the nuclei count is 87%.

On to `CCN(CC)CCCNC(=O)c1cn(C)c2ccc(S(=O)(=O)N(C)C)cc2c1=O`, for which the inhibition was 69.2% (active) and the nuclei count came out at 98.9%.

Regarding `CC(=O)NCC(=O)N(Cc1ccco1)C1(C(=O)NC2CCCCC2)CCCCC1`, the inhibition was -9.3% (inactive) and the nuclei count came out at 128%.

`COc1ccc(NC(=O)C2CCCN(S(=O)(=O)c3cccc4cccnc34)C2)cc1OC` (stereo not given): the nuclei count was found to be 109% and the inhibition was -24.3% (inactive).

Turning to `O=c1[nH]c(CN2CCN(Cc3ccccc3)CC2)nc2sc3c(c12)CCC3`, the inhibition was -73% (inactive) and the nuclei count was 99.5%.

Consider `O=C(CC1CCS(=O)(=O)C1)Nc1ccc[nH]c1=O` (stereo not given), for which the nuclei count is 49% and the inhibition is 42.5% (inactive).

Take `CCOC(=O)N1CCN(C(=O)CSc2nnc(COc3ccccc3)o2)CC1`: the inhibition is -3.6% (inactive) and the nuclei count is 112%.

Regarding `CC(C)OC(=O)CSc1nnc(-c2ccc(C(C)(C)C)cc2)n1N`, the inhibition was -158% (inactive) and the nuclei count was found to be 210%.

`CCCCn1c(=O)[nH]c(=O)c2c1nc(-c1ccncc1)n2CCOC`: the inhibition was -19.9% (inactive) and the nuclei count is 138%.

For the compound `O=C(NCCC1=CCCCC1)c1cc2c(s1)CS(=O)(=O)C2`, the nuclei count was 94.9% and the inhibition is 31% (inactive).

Take `COc1ccc(N2C(=O)CC(N3CCN(c4ccccc4F)CC3)C2=O)cc1` (stereo not given): the inhibition was 32.2% (inactive) and the nuclei count is 84.3%.

With `CCCN1CC23C=CC(O2)C(C(=O)O)C3C1=O` (stereo not given), the inhibition was -58.4% (inactive) and the nuclei count came out at 124%.

`CCN(CCCNC(=O)COc1cc(=O)n(CC)c2ccccc12)c1ccccc1`: the nuclei count came to 96.1% and the inhibition is 13.8% (inactive).

Regarding `CN(CC(=O)N1CCCc2c1c(=O)oc1ccc(O)cc21)Cc1ccccc1`, the nuclei count came out at 117% and the inhibition was -85.3% (inactive).

With `COc1ccc2[nH]c(=O)c(CNC3CCCCC3)cc2c1`, the inhibition was -17.6% (inactive) and the nuclei count was 90.1%.

In the case of `CC(=O)N1CCN=C1SCc1c(F)cccc1Cl`, the nuclei count was found to be 93.3% and the inhibition was 9.3% (inactive).

For `CN(CCCNC(=O)c1cn(C)c2ccc(S(=O)(=O)N(C)C)cc2c1=O)c1ccccc1`, the inhibition is 39.4% (inactive) and the nuclei count came out at 94.2%.

For the compound `Cc1nc2ccc(S(=O)(=O)NCC(=O)N3CCCCC3)cc2s1`, the inhibition is 27.3% (inactive) and the nuclei count turned out to be 94.4%.

Turning to `O=C1CC(C(=O)Nc2ccc(Br)cc2)C2(CCCC2)O1` (stereo not given), the nuclei count is 98.1% and the inhibition is -70% (inactive).

Regarding `CCN(C(=O)c1cc(Cl)ccc1OC)c1ccccc1`, the inhibition is -7.9% (inactive) and the nuclei count amounted to 118%.

For the compound `Fc1cccc(Nc2cc(-n3cccn3)ncn2)c1`, the inhibition was -65.9% (inactive) and the nuclei count came to 109%.

Take `O=C(COc1ccccc1F)NC1CC1`: the nuclei count was 100% and the inhibition was 19.9% (inactive).

On to `CC(=O)c1ccc(NC2OC(C)C(O)C(O)C2O)cc1` (stereo not given), for which the nuclei count was 103% and the inhibition is -90% (inactive).

As for `COc1ccc(N2CCN(C(c3cccs3)c3nnnn3C3CCCC3)CC2)cc1` (stereo not given), the nuclei count was 88.2% and the inhibition is -10.3% (inactive).

Take `C=CCOc1nc2c(c(=O)n(C)c(=O)n2C)n1C`: the inhibition is 0.3% (inactive) and the nuclei count was determined as 119%.

With `COc1ccccc1NC(=O)c1ccc(COc2ccccc2OC)o1`, the inhibition is -77.6% (inactive) and the nuclei count came to 107%.

For `CCOc1ccc(N(CC(=O)NCc2cccc(OC)c2)S(=O)(=O)c2c(C)noc2C)cc1`, the nuclei count turned out to be 104% and the inhibition was -114% (inactive).

On to `CCCCN(C)C(=O)c1ccc(CS(=O)(=O)c2ccccc2C)o1`, for which the nuclei count was 111% and the inhibition was -44.3% (inactive).

For `CC(C)Cc1nc(S(=O)(=O)c2ccc(Cl)cc2)c(N2CCOCC2)o1`, the inhibition was -14.6% (inactive) and the nuclei count was 105%.

Consider `O=C(Cn1nnc(-c2ccc(CN3CCOCC3)cc2)n1)NC1CCCCC1`, for which the inhibition is -20.9% (inactive) and the nuclei count turned out to be 118%.

Regarding `CC(=O)Nc1nc(=S)ss1`, the nuclei count was 120% and the inhibition is -28.4% (inactive).

As to `O=C(NCc1cccnc1)c1ccc2c(c1)OCO2`, the inhibition was 4.1% (inactive) and the nuclei count came out at 110%.

Turning to `O=C1C(c2ccncc2)=C(O)c2ccccc21`, the nuclei count was 91.1% and the inhibition is 0.7% (inactive).

In the next test the target is Voltage-gated potassium channel subunit beta-2 (Rattus norvegicus) (UniProt P62483). Description: KvBeta enzyme negative modulators, primary screen, biochemical, NADPH fluorescence (AID 622).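 Also: slope of raw intensity against log time taken from 70 to 1610 s.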 The following applies: recombinant KvBeta, 4-cyanobenzaldehyde reduction, at 10 µM, stronger effect = higher value.
Chain of Voltage-gated potassium channel subunit beta-2 (Rattus norvegicus) (P62483 whole entry, looked up): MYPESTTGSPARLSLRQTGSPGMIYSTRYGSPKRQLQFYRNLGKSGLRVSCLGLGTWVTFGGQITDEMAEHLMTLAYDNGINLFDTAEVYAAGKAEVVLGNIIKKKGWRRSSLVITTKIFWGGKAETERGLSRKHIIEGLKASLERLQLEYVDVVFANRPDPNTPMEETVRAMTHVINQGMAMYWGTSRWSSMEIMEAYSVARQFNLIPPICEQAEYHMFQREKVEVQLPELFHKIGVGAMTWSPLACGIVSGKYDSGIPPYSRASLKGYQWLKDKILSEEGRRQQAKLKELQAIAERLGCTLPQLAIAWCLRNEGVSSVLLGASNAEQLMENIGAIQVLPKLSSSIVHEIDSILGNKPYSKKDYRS
In the case of `O=C(NC1CCCc2ccccc21)C1CCN(c2nnc(-n3cccc3)s2)CC1` (stereo not given), the fluorescence slope was -0.583 (inactive).

For the compound `c1ccc(Oc2ccc(-n3cnnn3)cc2)cc1`, the fluorescence slope is -0.391 (inactive).

Take `COc1ccc(C)cc1NC(=O)CN(Cc1nnc(-c2ccc(Cl)cc2)o1)C1CCCC1`: the fluorescence slope was -0.478 (inactive).

For `O=C(NCCN1C(=O)C2C3C=CC(C3)C2C1=O)N1CCCCC1` (stereo not given), the fluorescence slope is -0.604 (inactive).

For the compound `CCOc1ccc(N2CC(C(=O)Nc3cccc(C)c3C)CC2=O)cc1` (stereo not given), the fluorescence slope was -0.608 (inactive).

Turning to `CCOC(=O)c1c(C)[nH]c(C(=O)Cn2c(=O)oc3ccccc32)c1C`, the fluorescence slope is -0.285 (inactive).

As for `COc1cccc(-n2ccnc2SCC(=O)N2CCc3ccccc32)c1`, the fluorescence slope is -0.536 (inactive).

In the case of `Cc1[nH]c2ccccc2c1Cc1nnc(SCC(=O)NCc2ccco2)o1`, the fluorescence slope was -0.436 (inactive).

In the case of `CCN(CC)CCCNC(=O)c1cn(C)c2ccc(S(=O)(=O)N(C)C)cc2c1=O`, the fluorescence slope is -0.587 (inactive).

Turning to `CC(=O)NCC(=O)N(Cc1ccco1)C1(C(=O)NC2CCCCC2)CCCCC1`, the fluorescence slope was -0.538 (inactive).

`COc1ccc(NC(=O)C2CCCN(S(=O)(=O)c3cccc4cccnc34)C2)cc1OC` (stereo not given): the fluorescence slope was -0.559 (inactive).

As for `O=c1[nH]c(CN2CCN(Cc3ccccc3)CC2)nc2sc3c(c12)CCC3`, the fluorescence slope is -0.596 (inactive).

As to `O=C(CC1CCS(=O)(=O)C1)Nc1ccc[nH]c1=O` (stereo not given), the fluorescence slope is -0.41 (inactive).

Consider `CCOC(=O)N1CCN(C(=O)CSc2nnc(COc3ccccc3)o2)CC1`, for which the fluorescence slope is -0.565 (inactive).

For the compound `CC(C)OC(=O)CSc1nnc(-c2ccc(C(C)(C)C)cc2)n1N`, the fluorescence slope was -0.469 (inactive).

With `CCCCn1c(=O)[nH]c(=O)c2c1nc(-c1ccncc1)n2CCOC`, the fluorescence slope is -0.446 (inactive).

As for `O=C(NCCC1=CCCCC1)c1cc2c(s1)CS(=O)(=O)C2`, the fluorescence slope was -0.433 (inactive).

`COc1ccc(N2C(=O)CC(N3CCN(c4ccccc4F)CC3)C2=O)cc1` (stereo not given): the fluorescence slope is -0.538 (inactive).

On to `CCCN1CC23C=CC(O2)C(C(=O)O)C3C1=O` (stereo not given), for which the fluorescence slope is -0.518 (inactive).

As to `CCN(CCCNC(=O)COc1cc(=O)n(CC)c2ccccc12)c1ccccc1`, the fluorescence slope was -0.501 (inactive).

As for `CN(CC(=O)N1CCCc2c1c(=O)oc1ccc(O)cc21)Cc1ccccc1`, the fluorescence slope was -0.258 (inactive).

`COc1ccc2[nH]c(=O)c(CNC3CCCCC3)cc2c1`: the fluorescence slope was -0.452 (inactive).

As for `CC(=O)N1CCN=C1SCc1c(F)cccc1Cl`, the fluorescence slope is -0.626 (inactive).

Consider `CN(CCCNC(=O)c1cn(C)c2ccc(S(=O)(=O)N(C)C)cc2c1=O)c1ccccc1`, for which the fluorescence slope is -0.582 (inactive).

In the case of `Cc1nc2ccc(S(=O)(=O)NCC(=O)N3CCCCC3)cc2s1`, the fluorescence slope was -0.488 (inactive).

For the compound `O=C1CC(C(=O)Nc2ccc(Br)cc2)C2(CCCC2)O1` (stereo not given), the fluorescence slope is -0.406 (inactive).

For `CCN(C(=O)c1cc(Cl)ccc1OC)c1ccccc1`, the fluorescence slope is -0.447 (inactive).

For the compound `Fc1cccc(Nc2cc(-n3cccn3)ncn2)c1`, the fluorescence slope is -0.509 (inactive).

In the case of `O=C(COc1ccccc1F)NC1CC1`, the fluorescence slope is -0.395 (inactive).

As for `CC(=O)c1ccc(NC2OC(C)C(O)C(O)C2O)cc1` (stereo not given), the fluorescence slope was -0.382 (inactive).

In the case of `COc1ccc(N2CCN(C(c3cccs3)c3nnnn3C3CCCC3)CC2)cc1` (stereo not given), the fluorescence slope is -0.614 (inactive).

`C=CCOc1nc2c(c(=O)n(C)c(=O)n2C)n1C`: the fluorescence slope was -0.444 (inactive).

In the case of `COc1ccccc1NC(=O)c1ccc(COc2ccccc2OC)o1`, the fluorescence slope was -0.605 (inactive).

`CCOc1ccc(N(CC(=O)NCc2cccc(OC)c2)S(=O)(=O)c2c(C)noc2C)cc1`: the fluorescence slope is -0.415 (inactive).

For `CCCCN(C)C(=O)c1ccc(CS(=O)(=O)c2ccccc2C)o1`, the fluorescence slope was -0.569 (inactive).

Turning to `CC(C)Cc1nc(S(=O)(=O)c2ccc(Cl)cc2)c(N2CCOCC2)o1`, the fluorescence slope was -0.612 (inactive).

For the compound `O=C(Cn1nnc(-c2ccc(CN3CCOCC3)cc2)n1)NC1CCCCC1`, the fluorescence slope is -0.584 (inactive).

On to `CC(=O)Nc1nc(=S)ss1`, for which the fluorescence slope is -0.486 (inactive).

For `O=C(NCc1cccnc1)c1ccc2c(c1)OCO2`, the fluorescence slope is -0.53 (inactive).

Consider `O=C1C(c2ccncc2)=C(O)c2ccccc21`, for which the fluorescence slope was -0.333 (inactive).
